Screens (PubChem BioAssay)
HCMV antiviral – human cytomegalovirus inhibition | HFF cells, HCMV-luciferase reporter, 72 h; stronger effect = lower value | activity change, negative = inhibition, % at 57.5 µM | actives 4.5% (n = 410,000) | AID 1259415; in the data active = activity change below about -60%; inconclusive = no clear call, values can overlap the other calls; inactive = above about -39%
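HFF cells seeded 16 h at 37C, treated with compounds, infected with luciferase-reporter HCMV at MOI 1 PFU/cell; luciferase read at 72 h post infection, normalized to buffer-only and Salinomycin controls.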
Giardia FBPA inh – inhibitors of Giardia lamblia fructose-1,6-bisphosphate aldolase; actives 0.71% (n = 290,000); purified Giardia FBPA; Potency, µM (titrated, usually from 59.6 µM), actives largely listed as inhibitors; note: nearly all actives have a fitted effect of over 55% in size
Target sequence (A8B2U2 whole entry, looked up): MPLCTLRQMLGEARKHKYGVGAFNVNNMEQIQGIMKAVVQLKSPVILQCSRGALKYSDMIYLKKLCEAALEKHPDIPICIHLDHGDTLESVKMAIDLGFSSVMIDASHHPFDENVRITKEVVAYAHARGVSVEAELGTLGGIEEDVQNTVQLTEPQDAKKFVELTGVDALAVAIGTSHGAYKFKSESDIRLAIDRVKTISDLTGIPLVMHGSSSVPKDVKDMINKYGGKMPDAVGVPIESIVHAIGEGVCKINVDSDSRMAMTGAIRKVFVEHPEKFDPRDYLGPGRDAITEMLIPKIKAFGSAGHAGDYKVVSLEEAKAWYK
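40 nM FBPA preincubated 10 min at RT with compound (up to 57.5 uM final), then substrate plus GAPDH/TPI/NAD/arsenate coupling and diaphorase/resazurin added. Fluorescence read after 20 min at RT, 525/598 nm.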
VACV mCherry inh – inhibitors of vaccinia virus infection (mCherry reporter signal) | AID 720579 | Potency, µM (highest dose often 36.5 µM), hits mostly inhibitors | actives 0.63% (n = 310,000) | Vaccinia virus mCherry reporter infection, fluorescence; calls by dose curve; tested in A549 cells; note: nearly all actives have a fitted effect of over 35% in size
FMDV inh – antivirals against foot and mouth disease virus; FMDV antiviral cell-based qHTS; Potency, µM (highest dose often 57.9 µM), most hits filed as inhibitors; actives 1.2% (n = 410,000); AID 1159524; calls by dose curve; tested in HEK293T cells; note: read-out not given here; nearly all actives have a fitted effect of over 45% in size
VACV Venus inh – inhibitors of vaccinia virus (Venus reporter); actives 0.46% (n = 330,000); Vaccinia virus Venus reporter expression, fluorescence; Potency, µM (titrated, usually from 36.5 µM), hits mostly inhibitors; AID 720580; calls by dose curve; tested in A549 cells; note: nearly all actives have a fitted effect of over 30% in size
HCV inhibitor – inhibitors of hepatitis C virus infection | Huh7.5.1 HCVcc-Cre infection, luciferase reporter, 44 h | Potency, µM (titrated, usually from 41.8 µM), actives largely listed as inhibitors | actives 3.4% (n = 340,000)
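A cell-based infection assay in which seeded cells (1,000 per well) receive test compound after 4 h, are inoculated with HCVcc-Cre at approximately 0.5 moi, and are incubated 44 h before luminescence detection.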
Numbers stand for hits; 0 = inactive; ? = inconclusive; - = not tested or not shown; + = active, no number; [ ] = remark or other dose. This is a sample that favours compounds with a hit; in the whole collection about 7.5% have one here. Unless noted, calls come from the whole dose curve; as a rule, active = well fitted curve in the direction sought with a large enough effect; inconclusive = small, poorly fitted or top-dose-only effect, or another doubt; inactive = no such curve, though single readings can be large; an effect the other way counts as inactive or inconclusive.

SMILES	HCMV antiviral	Giardia FBPA inh	VACV mCherry inh	FMDV inh	VACV Venus inh	HCV inhibitor
Cc1ccc(NC(=O)c2sc3nc(CCl)[nH]c(=O)c3c2C)c(C)c1	0	0	0	?	0	11µM
C=CCOC(=O)c1[nH]c2c(c1C)C(=O)CC(c1cc(OC)c(OC)c(OC)c1)C2 (stereo not given)	-	0	?	11µM	0	?
COc1cc2c(cc1OC)CN(Cc1cc(=O)n3c(-c4ccccc4)csc3n1)CC2	-73	?	?	0	0	0
Cn1nc([N+](=O)[O-])c(C(C#N)c2ccccn2)c(Cl)c1=O (stereo not given)	-97	?	-	32µM	-	?
COc1cc2c(C(=O)N(C)c3cc(Cl)ccc3OC)cn(CC(C)C)c(=O)c2cc1OC	-60.5	-	0	0	0	-
O=C(Nc1ccc(N2CCOCC2)c(Cl)c1)c1cc(F)c(F)cc1Cl	0	0	0	0	0	?
Cc1ccc2oc(C(=O)N3CCC(O)(c4cccc(C(F)(F)F)c4)CC3)c(C)c2c1	0	0	0	0	0	?
COc1cccc(/C=C/C(=O)OCC(=O)c2ccc3c(c2)NC(=O)CO3)c1OC	0	0	0	?	0	0
O=Nc1ccc(/C=C/c2ccnc3ccccc23)cc1	-	-	0	-	0	-
c1ccc(-c2cnc(-c3ccccc3)nn2)cc1	0	-	0	0	0	0
O=C(Nc1cc(Cl)cc(Cl)c1)c1cccc(OC(F)F)c1	-74.7	0	?	39.8µM	?	?
O=C(c1ccc(F)cc1F)C1CCN(c2ccc([N+](=O)[O-])cn2)CC1	-77	0	0	?	0	4.5µM
COc1ccc(-c2nn(-c3ccccc3)cc2C(=O)Nc2cccc(S(=O)(=O)NC3=NCCC3)c2)cc1	0	-	-	0	-	11µM
COc1ccccc1OCCSc1nc2ccccc2n1CC(N)=O	0	0	0	0	0	0
Cc1sc2ncnc(Sc3ccccc3C(=O)Nc3ccc(Br)cc3)c2c1C	0	0	0	0	0	5.6µM
Cc1cccc(C(=O)OCC(=O)N2CCCCCC2)c1	0	-	0	0	0	0
C[C@@H]1CN([C@@H](C)CO)C(=O)CCCn2nncc2CO[C@H]1CN(C)S(=O)(=O)c1cn(C)cn1	0	-	0	0	0	-
COc1cc(-c2ccc(Cl)cn2)cc2c1OCCN(S(=O)(=O)C[C@]13CC[C@H](CC1=O)C3(C)C)C2	-	-	0	0	0	-
Cn1c(COc2ccccc2)nnc1SCCN1CCOCC1	0	?	-	0	-	0
COc1ccc(S(=O)(=O)N2CCCC2)cc1NC(=O)c1ccccc1	0	0	0	0	0	0
Cc1cccc(NC(=S)NCCc2c[nH]c3ccccc23)c1	-80.2	0	0	0	0	0
CCOc1ccc(/C=N/NC(=O)C2CCCC2)c(OCC)c1	?	-	0	0	0	0
CCC[C@@H]1NC(=O)CNC(=O)[C@H](Cc2ccccc2)NC(=O)[C@H]([C@H](C)O)NC(=O)[C@H](CCC(N)=O)NC(=O)C(C(C)C(C)Cl)NC(=O)[C@H](CC(C)C)N(C)C(=O)[C@H](C)NC(=O)CC(O)C(NC(=O)[C@@H](CC(C)C)NC=O)C(C)OC1=O (stereo not given in full)	0	-	-	-	-	-
COc1ccc(Cl)cc1NC(=O)Cn1nnc2sc(-c3ccccc3)cc2c1=O	0	-	0	0	0	-
Cc1ccc(-c2nc(CN(C)Cc3cccc4cnccc34)c(C)o2)s1	-66.6	0	0	?	?	?
SMILES	HCMV antiviral	Giardia FBPA inh	VACV mCherry inh	FMDV inh	VACV Venus inh	HCV inhibitor
CC(C)(C(=O)N1CCC1(C)C(=O)NC1Cc2ccccc2C1)c1ccccc1 (stereo not given)	0	-	0	0	0	-
CC(C)(C)NC(=O)CSc1nc2ccc(NC(=O)CSc3nnnn3Cc3ccccc3)cc2s1	-77	0	?	14µM	?	2µM
Cc1ccc(S(=O)(=O)n2cc(-c3ccccc3)c3ccccc32)cc1	-70.9	-	?	0	?	?
CCOc1ccc(NC(=O)CSc2nnc(CNC(=O)C34CC5CC(CC(C5)C3)C4)n2CC)cc1	0	-	0	0	0	-
O=C(Cn1cnc2c(NCc3ccccc3)ncnc21)NCCCc1ccccc1	0	-	0	0	0	?
COc1ccc(CN(CCNC(=O)CCCCC(=O)NCCN(Cc2ccc(OC)cc2)C(C)C)C(C)C)cc1	?	-	-	0	-	11µM
COc1ccc(-c2nnc(Nc3nc4c(OC)cccc4s3)o2)c(OC)c1	-	0	?	-	0	6.3µM
S=C(Nc1ccccc1)Nc1nc2ccccc2n1CCOc1ccc(Cl)cc1	0	0	?	0	?	10µM
Cc1ccc(C(=O)N2CCN(c3ccc(C(F)(F)F)cn3)CC2)o1	0	-	0	0	0	0
COCC(=O)N1CCC[C@@]2(CCN(c3ncccn3)C2)C1	-	0	-	0	-	-
CCOC(=O)N1CCC(NC(=O)c2ccc(N3CCC4(CC3)OCCO4)c([N+](=O)[O-])c2)CC1	0	0	0	25.1µM	0	0
COc1cc2nc(N(CCCN(C)C)C(=O)c3ccc(C(=O)c4ccccc4)cc3)sc2cc1OC	?	-	0	0	0	?
CC(=NCCN1CCOCC1)C1=C(O)c2ccccc2C1=O	-102.4	0	-	0	0	0
CC(C)N1CC(O)=C(c2nc3ccccc3c(=O)[nH]2)C1=N	0	0	-	0	?	0
COc1ccc(NS(=O)(=O)c2cccc(C(=O)NCC3(N4CCOCC4)CCCCC3)c2)cc1	-67.0	-	0	0	0	0
CCOC(=O)c1sc(N2C(=O)c3oc4cc(C)c(C)cc4c(=O)c3C2c2cccc(O)c2)nc1C (stereo not given)	0	-	0	0	0	-
Cc1ccc(OCC(=O)N(C)CC(=O)Nc2ccc(F)cc2)c([N+](=O)[O-])n1	0	0	0	0	0	0
c1ccc(-c2sc3ccccc3c2-c2ccc(OCCN3CCCC3)cc2)cc1	0	-	?	?	14µM	?
Cc1cc(C)n(-c2ccc(C(=O)NCC(=O)Nc3cc(Cl)ccc3Cl)cc2)n1	+	-	-	0	-	0
CC(=O)c1cn(Cc2ccccc2F)c2ccccc12	-79	0	-	?	-	?
CC(=O)c1ccc(Nc2nc(=O)c3cccnc3s2)cc1	0	0	?	0	0	0
Cc1cc(C)c(NC(=O)C(=O)NCC(c2cccnc2)N2CCN(Cc3ccccc3)CC2)c(C)c1 (stereo not given)	0	-	0	?	0	-
CCN(CC)S(=O)(=O)c1ccc(S(=O)(=O)N(Cc2ccccn2)Cc2ccco2)cc1	0	0	0	-	0	10µM
Cc1ccc(C(=O)Nc2cccnc2)cc1Cl	0	0	0	0	0	0
O=C(COc1ncnc2ccc(Br)cc12)Nc1ccc(N2CCOCC2)cc1	0	0	-	0	-	0
SMILES	HCMV antiviral	Giardia FBPA inh	VACV mCherry inh	FMDV inh	VACV Venus inh	HCV inhibitor
Oc1cccc(Nc2nc(NCC3CCCO3)c3ccccc3n2)c1 (stereo not given)	-	0	?	0	?	?
COc1ccc(CNC(=O)c2ccc3c(c2)N=C(C)c2c(C)ccc(C)c2S3)cc1	0	-	0	?	0	-
COc1cc(OC)cc(C(=O)Nc2nc(-c3nnn(-c4ccc(F)c(Cl)c4)c3C)ns2)c1	-94	-	0	0	?	-
CCOC(=O)Cn1c(CN(C)Cc2ccccc2)nc2c1c(=O)n(C)c(=O)n2C	0	-	-	14µM	-	?
COc1ccc(S(=O)(=O)NCC2CCC(C(=O)NCCCN3CCCC3=O)CC2)cc1 (stereo not given)	0	0	0[7.34 µM]	0	0[7.34 µM]	0
COc1ccccc1N(C)S(=O)(=O)c1ccc(C(=O)Nc2ccc3nc(C)sc3c2)cc1	-85	0	?	25µM	?	?
